APP transl inh: APP translation inhibition; SH-SY5Y APP 5'UTR-luciferase reporter, luminescence; inhibition, % at 2 µM; 190,000 compounds, 0.82% hits; AID 1285;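 active = inhibition above a set limit, derived from the sample mean plus 3 SD, cut at about 45% in these data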
KLF5 inhibitor: kruppel-like factor 5 inhibition. inhibition, % at 5 µM. DLD-1 KLF5 promoter-luciferase reporter, luminescence. 290,000 compounds, 0.23% hits;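 active = inhibition above a per-plate limit of that plate's mean compound inhibition plus 3 SD, cut at about 60% in these data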;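 note: 0% = DMSO wells and 100% = LY294002 at 200 µM; higher means less KLF5 promoter-driven luciferase light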
Ba/F3 V617F tox: loss of viability in JAK2V617F-driven Ba/F3 cells. inhibition, % at 5.6 µM. 220,000 compounds, 1.1% hits. Ba/F3 EpoR-JAK2V617F viability, ATP luminescence. AID 1446;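 active = inhibition above the campaign mean plus 3 SD over all tested compounds, cut at about 24% in these data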;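 note: cytokine-independent growth of Ba/F3 cells driven by EpoR plus mutant JAK2; 0% = DMSO-treated cells and 100% = JAK inhibitor I control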
IEC-6 tox-1: IEC-6 cytotoxicity, counter-screen for KLF5 inhibitors; luminescence viability; inhibition, % at 5 µM; 290,000 compounds, 0.78% hits; AID 1825;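 note: 0% = plate median of test compound wells and 100% = cytotoxic reference compound wells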
aSyn UTR inh: MLPCN primary screen, SNCA 5' untranslated region; alpha-synuclein 5'UTR reporter, inhibitor activity; inhibition, % (tested at 7.5 µM); 300,000 compounds, 0.82% hits; AID 1813; in the data active = inhibition above about 60%;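 note: H4 neuroglioblastoma cells stably carrying SNCA 5'UTR luciferase fusion; 0% = DMSO wells and 100% = positive control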
BaF3 parental: reduces parental Ba/F3 cell viability, JAK2V617F counter-screen. AID 1486. CellTiter-Glo ATP luminescence. 220,000 compounds, 1.1% hits. inhibition, % at 5.6 µM;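 active = inhibition above a per-campaign cutoff, the mean inhibition of all tested compounds plus 3 SD, cut at about 27% in these data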;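 note: 0% = DMSO wells and 100% = JAK Inhibitor I control wells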
KLF5 confirm: confirmation of KLF5 inhibitors; shares compounds with KLF5 inhibitor; DLD-1 KLF5 promoter firefly luciferase reporter, luminescence; inhibition, % at 4 µM; 610 compounds, 79% hits;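 active = inhibition above a set limit taken from the earlier primary screen, cut at about 63% in these data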;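 note: 0% = DMSO wells and 100% = LY294002 at 200 µM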
IEC-6 tox-2: kills rat IEC-6 cells in KLF5 counter-screen. shares compounds with KLF5 inhibitor. IEC-6 rat intestinal cells, viability luminescence. inhibition, % at 4 µM. 610 compounds, 56% hits. AID 1905; in the data active = inhibition above about 23%;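 note: cells exposed to compounds for 48 hours before viability read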
IEC-6 cytotox cf: confirmation of cytotoxic compounds in rat IEC-6 intestinal epithelial cells | shares compounds with IEC-6 tox-1 | IEC-6 rat intestinal epithelial viability, luminescence | inhibition, % at 5 µM | 1,900 compounds, 63% hits;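 note: 0% = vehicle and 100% = reference cytotoxic drug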
* hit, by the source's call. Only some compounds are listed: those with a hit (about 2.2% of all), similar ones and a draw of the others. Cut-off read from the data, not from the text of the source, unless noted: active = inhibition above about 22%; inactive = the rest.

COC(=O)c1ccc(CSc2nnc(Nc3ccc(OC)cc3)s2)o1 was read as APP transl inh 26, KLF5 inhibitor -26, Ba/F3 V617F tox -1, IEC-6 tox-1 4, aSyn UTR inh 11 and BaF3 parental 3.
`COc1cc2c(cc1OC)C(C)N(C(=O)c1cc(C)on1)CC2` (centres undefined) gave KLF5 inhibitor 74*, IEC-6 tox-1 85*, aSyn UTR inh 97*, KLF5 confirm 89*, IEC-6 tox-2 54* and IEC-6 cytotox cf 55*.
`CCOC(=O)C(C)Oc1cccc2c(=O)n(CC(=O)NCc3ccco3)ccc12` (centres undefined) gave APP transl inh 94*, KLF5 inhibitor 77*, Ba/F3 V617F tox 77*, IEC-6 tox-1 77*, aSyn UTR inh 73*, BaF3 parental 68*, KLF5 confirm 80*, IEC-6 tox-2 55* and IEC-6 cytotox cf 52*.
For O=C(OCc1ccccc1)/C(=C/c1ccccc1Cl)NC(=O)c1ccco1 the results were KLF5 inhibitor -30, IEC-6 tox-1 -13 and aSyn UTR inh -27.
`O=C(N/N=C/c1ccc2c(c1)OCO2)c1cccc2ccccc12` gave KLF5 inhibitor 24, IEC-6 tox-1 28*, aSyn UTR inh -109 and IEC-6 cytotox cf 25*.
Screening O=c1c2cccnc2[nH]c(=S)n1CCCN1CCN(c2ccc(F)cc2)CC1 returned APP transl inh -1, KLF5 inhibitor 5, Ba/F3 V617F tox -1, IEC-6 tox-1 15, aSyn UTR inh 26 and BaF3 parental 3.
COc1cccc(NC(=O)Nc2nc(-c3ccc(OC)c(OC)c3)cs2)c1 was read as KLF5 inhibitor 37, IEC-6 tox-1 24*, aSyn UTR inh 41 and IEC-6 cytotox cf 15.
For CCN(C1CCS(=O)(=O)C1)S(=O)(=O)c1ccc(OC)c(OC)c1 (centres undefined) the results were aSyn UTR inh -9.
Screening O=C(Nc1nc2ccc(S(=O)(=O)N3CCCCC3)cc2s1)C1CCCO1 (centres undefined) returned APP transl inh -2, KLF5 inhibitor -24, Ba/F3 V617F tox -2, IEC-6 tox-1 -1, aSyn UTR inh 21 and BaF3 parental 6.
COc1cc(/C=C(\C#N)c2ccccn2)cc(OC)c1O was read as KLF5 inhibitor 5, Ba/F3 V617F tox 6, IEC-6 tox-1 0, aSyn UTR inh -49 and BaF3 parental -1.
`O=C(OCc1cnc(Cl)s1)c1ccccc1Cl` gave APP transl inh -8, KLF5 inhibitor -24, Ba/F3 V617F tox 1, IEC-6 tox-1 -15, aSyn UTR inh -19 and BaF3 parental 8.
CC(=O)NC(c1ccc(C(C)C)cc1)c1ccc2cccnc2c1O (centres undefined) was read as KLF5 inhibitor 81*, IEC-6 tox-1 70*, aSyn UTR inh 67*, KLF5 confirm 82*, IEC-6 tox-2 83* and IEC-6 cytotox cf 83*.
For O=C(Cc1n[nH]c(=O)c2ccccc12)OCC(=O)c1ccc2c(c1)OCCO2 the results were APP transl inh 95*, KLF5 inhibitor 77*, Ba/F3 V617F tox 83*, IEC-6 tox-1 89*, aSyn UTR inh 80*, BaF3 parental 82*, KLF5 confirm 65*, IEC-6 tox-2 72* and IEC-6 cytotox cf 60*.
For N#C/C(=C\c1cn(Cc2ccc(F)cc2)c2ccccc12)C(=O)NCc1ccco1 the results were APP transl inh -5, KLF5 inhibitor 20, Ba/F3 V617F tox -1, IEC-6 tox-1 5, aSyn UTR inh 39 and BaF3 parental 5.
CC(C)N1CCc2c(sc(NC(=O)c3ccc([N+](=O)[O-])o3)c2C(N)=O)C1 was read as KLF5 inhibitor 72*, IEC-6 tox-1 99*, aSyn UTR inh 104*, KLF5 confirm 55, IEC-6 tox-2 90* and IEC-6 cytotox cf 86*.
`O=C(Nc1ccc(S(=O)(=O)N2CCOCC2)cc1)c1ccc([N+](=O)[O-])o1` gave KLF5 inhibitor 99*, Ba/F3 V617F tox 68*, IEC-6 tox-1 67*, aSyn UTR inh -120, BaF3 parental 66*, KLF5 confirm 5, IEC-6 tox-2 8 and IEC-6 cytotox cf 11.
Screening C/C(=N\NC(=O)c1ccc(F)cc1)c1ccccn1 returned KLF5 inhibitor 38, IEC-6 tox-1 32*, aSyn UTR inh -93 and IEC-6 cytotox cf 98*.
COc1ccc(C(=O)N/N=C\c2coc3ccccc3c2=O)cc1 was read as KLF5 inhibitor -32, Ba/F3 V617F tox -2, IEC-6 tox-1 -7, aSyn UTR inh -4 and BaF3 parental 0.
`NC(=O)c1ccc[n+](CC(=O)c2ccccc2)c1` gave KLF5 inhibitor 26, Ba/F3 V617F tox 60*, IEC-6 tox-1 22*, aSyn UTR inh -13, BaF3 parental 27* and IEC-6 cytotox cf -2.
For CCOc1ccc(CCNC(=O)COC(=O)C2=NNC(=O)CC2)cc1OCC the results were aSyn UTR inh 12.
Screening O=C(COc1ccc2ccccc2c1)N[C@@H](C(=O)O)c1ccc(O)cc1 returned KLF5 inhibitor -2, IEC-6 tox-1 -1 and aSyn UTR inh 16.
For O=C(NNc1ncc(C(F)(F)F)cc1Cl)c1c(Cl)cccc1Cl the results were APP transl inh 15, KLF5 inhibitor 71*, Ba/F3 V617F tox 83*, IEC-6 tox-1 46*, aSyn UTR inh -12, BaF3 parental 83*, KLF5 confirm 44, IEC-6 tox-2 14 and IEC-6 cytotox cf 32*.
`O=C(O)C1C2CCC(O2)C1C(=O)Nc1ccc(OC(F)F)cc1` (centres undefined) gave KLF5 inhibitor -14, IEC-6 tox-1 -3 and aSyn UTR inh -3.
Cn1cc(C(=O)N/N=C/C(Br)=C\c2ccccc2)ccc1=O was read as APP transl inh 0, KLF5 inhibitor 0, Ba/F3 V617F tox 1, IEC-6 tox-1 5, aSyn UTR inh -83 and BaF3 parental 4.
